Compound activity as filed in PubChem BioAssay.
ELG1 DNA repair: ELG1-dependent DNA repair inhibition; HEK293T ELG1-luciferase reporter, luminescence, 16 h; DNA damage induced by 5-fluorouridine; Potency, µM (series often up to 46.1 µM), usual class: inhibitors; 2.3% of 330,000 active; further: nearly all actives have a fitted effect of over 55% in size
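Reporter activity after DNA damage by 5-fluorouridine is monitored. Compound-treated cells incubate 16 hr at 37 °C, then ONE-Glo is added for 30 min before luminescence reading.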
HT1080-NT tox: kills 2HG-producing HT-1080-NT fibrosarcoma cells; HT-1080-NT fibrosarcoma viability, CellTiter-Glo ATP luminescence, 48 h; Potency, µM (doses to about 46.1 µM), hits mostly cytotoxic; 1.6% of 360,000 active;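 further: NT is the 2HG producing partner of a matched IDH1 knockdown line; nearly all actives have a fitted effect of over 55% in size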
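Toxicity toward the 2HG-producing NT line was scored as %Activity, normalised to DMSO and no-cell wells, from CellTiter-Glo luminescence after 48 hours' treatment.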
HT1080 IDH1KD tx: HT-1080 IDH1 knockdown cell toxicity (counter line); HT-1080 IDH1 knockdown viability, ATP luminescence, 48 h; Potency, µM (titrated, usually from 46.1 µM), actives largely listed as cytotoxic; 2% of 360,000 active
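CellTiter-Glo luminescence after 48 h compound exposure at 37 degrees C of IDH1-knockdown HT-1080 cells in 5% FBS RPMI. %Activity scaled between DMSO wells and cell-free media wells, with curves fitted and assigned curve classes.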
TDP1 cell CPT: DT40-hTDP1 cell growth loss with CPT; 12% of 420,000 active; chicken DT40 Tdp1-/-;hTDP1 cells + 20 nM CPT, ATP luminescence, 48 h; AID 686979; Potency, µM (highest dose often 46.2 µM), hits mostly inhibitors; further: nearly all actives have a fitted effect of over 55% in size
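Chicken DT40 Tdp1-/- cells stably complemented with human TDP1 were seeded at 400 cells/well in medium containing 20 nM camptothecin, exposed to pin-transferred compounds, and grown at 37 °C for at least 48 hr. Viability was read as ATP luminescence.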
IL-1B inflam inh: blocks inflammasome-driven IL-1 beta release; activity change, % at 57.5 µM; AID 743279; 4.7% of 360,000 active; THP-1 LPS/ATP IL-1B secretion, AlphaLISA, 16 h; stronger effect = lower value; in the data active means activity change below about -50%; inconclusive means mostly about -30% to -49%
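THP-1 cells pretreated 1 hr with compounds (up to 57.5 uM final), then stimulated with LPS (250 ng/mL final) plus ATP (1.25 mM final); secreted IL-1B measured by AlphaLISA after 16 hr, decreased signal indicating inhibition.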
DT40 TDP1 no CPT: qHTS for Inhibitors of human tyrosyl-DNA phosphodiesterase 1 (TDP1): qHTS in cells in absence of CPT | DT40 Tdp1-/- hTDP1 cells, no CPT, ATP luminescence, 48 h | Potency, µM (doses to about 46.2 µM), actives largely listed as inhibitors | 15% of 420,000 active | AID 686978, 2013; further: nearly all actives have a fitted effect of over 55% in size
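Compound effects on proliferation are scored in DT40 Tdp1-/-;hTDP1 cells in the absence of CPT. ATP levels (CellTiter-Glo luminescence) are recorded after a ≥48 hr, 37 °C incubation.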
A number is an active result; i = inactive; ? = inconclusive; nt = not tested or not shown; ! = not active in a repeat; [ ] = another dose, or the depositor's remark. Hits are enriched below; roughly 19% of the tested compounds scored in any of these assays. Unless noted, the call rests on the fitted dose curve; in most records, active means well fitted curve in the direction sought with a large enough effect; inconclusive means small, poorly fitted or top-dose-only effect, or another doubt; inactive means no such curve, though single readings can be large; an effect the other way counts as inactive or inconclusive.

SMILES	ELG1 DNA repair	HT1080-NT tox	HT1080 IDH1KD tx	TDP1 cell CPT	IL-1B inflam inh	DT40 TDP1 no CPT
CC(CN(C)C)CN1c2ccccc2Sc2ccccc21 (stereo not drawn)	i	16µM	?	?	?	18µM
CCOC(=O)c1cnc(-n2nc(C)cc2C)nc1Oc1ccc(C#N)cc1	i	i	i	i	i	i
COc1cc(/C=C/C(=O)C2C(=O)C=C(C)OC2=O)cc(OC)c1O (stereo not drawn)	2.6µM	i	i	?	i	?
CCc1nc2c(OCc3ccc(Cl)cc3)cccn2c1N(C)C(=O)c1ccncc1	nt	i	i	21µM	i	21µM
O=C(NCC(c1cccnc1)N1CCc2ccccc21)c1cccc(Br)c1 (stereo not drawn)	nt	nt	nt	?	nt	13µM
Cc1ccc(NC2=C(C(=O)c3ccccc3)N(C)S(=O)(=O)c3ccccc32)cc1	i	i	i	29.1µM	i	25.9µM
CCOC(=O)C1=C(C)N(CCCC(=O)O)C(=O)NC1c1cccs1 (stereo not drawn)	nt	i	i	i	i	i
FC(F)(F)c1cccc(CNC(=S)Nc2ccccc2)c1	i	i	i	?	-79	16µM
CCOC(=O)c1c(-c2ccc(OC)c(OC)c2)csc1NC(=O)c1ccc(C)cc1	nt	nt	nt	i	nt	i
CCC(=O)N1CCC1(C)C(=O)NS(=O)(=O)c1cccc(C#N)c1 (stereo not drawn)	nt	i	i	?	i	i
CSc1ccc(OC2(C)CCN(Cc3ccc(C(C)C)cc3)C2)cc1 (stereo not drawn)	nt	i	i	?	i	18.4µM
CC(O)c1nc2ccccc2[nH]1 (stereo not drawn)	nt	nt	nt	i	nt	i
COc1cc2cc(C#N)c(SCC(=O)N3CCOCC3)nc2cc1OC	i	i	i	i	i	i
O=C(O)c1c(-c2ccc(Cl)cc2)cn2ccccc12	?	i	i	i	i	i
COc1ccc(NC2CCCN(Cc3cccc4cnccc34)C2)cc1OC (stereo not drawn)	i	i	i	?	i	21µM
COc1ccnc(-n2cccc2C#N)c1C#N	i	i	i	i	i	i
COc1ccc(CNC(=O)CSc2nc(SC)ns2)cc1	i	i	i	i	i	i
N#Cc1ccc(CN2CCN(CC(=O)NCCc3ccc(Cl)cc3Cl)CC2)cc1	i	?	?	20.6µM	?	20.6µM
COc1ccc(-n2nnnc2C(c2cccs2)N2CCN(C/C=C/c3ccccc3)CC2)cc1 (stereo not drawn)	nt	?	?	16µM	i	16µM
O=C(CN1C(=O)NC(Cc2c[nH]c3ccccc23)C1=O)Nc1ccc(F)cc1F (stereo not drawn)	i	i	i	i	i	i
C[C@H]1CN=C(N(C)C)N1CCC1CCCC1	?	i	i	?	i	?
Cc1ncc2c(c1CNC(=O)/C=C/c1cccs1)CCN(C(=O)c1cc(C(C)C)on1)C2	nt	nt	nt	i[9.04 µM]	nt	i
CCN(CC)CCOc1c(Br)ccc2c1sc1nc3n(c(=O)c12)CCC3	i	?	?	?	-64	21µM
O=C(COC(=O)CN1C(=O)COc2ccccc21)NCc1ccc(F)cc1	i	i	i	i	i	i
O=C(CCNC(=O)N1CC(=O)Nc2ccccc21)NCc1cccc(Cl)c1	i	i	i	i	i	?
SMILES	ELG1 DNA repair	HT1080-NT tox	HT1080 IDH1KD tx	TDP1 cell CPT	IL-1B inflam inh	DT40 TDP1 no CPT
O=C(NCC(c1ccco1)N1CCc2ccccc21)C(=O)Nc1ccccc1F (stereo not drawn)	i	i	i	?	i	18µM
COC(=O)c1cc(OC)c(OC)cc1NC(=O)c1ccco1	23µM	i	i	?	-62	?
O=Cc1ccc(OC(=O)CCCCC(=O)Oc2ccc(C=O)cc2)cc1	i	i	i	i	i	i
COc1ccccc1CNS(=O)(=O)c1ccc(-c2cnc(C3CC3)o2)cc1	?	4.6µM	?	0.92µM!	i	0.58µM
Cc1ccccc1OCCCCCn1ccnc1	i	i	i	20.6µM	?	16.4µM
CCOc1ccc(N2C(=O)/C(=C\c3ccccc3OC)S(=O)(=O)C2c2cccc([N+](=O)[O-])c2)cc1 (stereo not drawn)	i	i	i	15µM	i	16µM
Nc1ccc(/C=C/c2ccc3ncccc3c2)cc1	?	i	i	?	?	?
CCCN1C(=O)c2ccccc2NC1c1ccc(Br)cc1 (stereo not drawn)	i	?	i	i	-51	?
Cc1cc(OCCCCn2ccnc2)cc(C)c1Cl	i	i	?	18.4µM	-69.6	20.6µM
Cc1ccc(S(=O)(=O)N2[C@@H](c3ccc(Cl)cc3)C(C(=O)O)=CC[C@H]2c2cccs2)cc1	i	i	i	i	i	i
Cc1ccc2c(c1)cc(CN(Cc1ccc3c(c1)OCO3)S(=O)(=O)c1ccccc1)c1nnnn12	?	i	i	?	i	21µM
Cc1ccc(N2C(=O)CC(Sc3ccccc3C(=O)O)C2=O)c([N+](=O)[O-])c1 (stereo not drawn)	i	i	i	?	i	?
C[C@H](CO)N1C[C@H](C)[C@@H](CN(C)Cc2ccc3c(c2)OCO3)Oc2cc(Br)ccc2S1(=O)=O	nt	i	i	20.6µM	i	7.31µM
OC(c1ccccc1)c1ncc(-c2ccc(Cl)cc2)[nH]1 (stereo not drawn)	nt	i	i	i	i	i
CCCn1nc(C(=O)OCC(=O)NC(C)c2ccccc2)c2ccccc2c1=O (stereo not drawn)	i	i	i	i	i	i
CCOC(=O)C1(CC2CC2)CCN(Cc2ccc(C(=O)OC)cc2)CC1	i	i	i	?	i	23µM
Cc1cc(SCC(=O)OC/C(O)=C(\C#N)c2nc3ccccc3[nH]2)c(C)cc1Br	i	?	?	?	-100.1	?
Cc1cc(C)n2nc(C(=O)Nc3cccc(S(=O)(=O)N4CCCC4)c3)nc2n1	i	i	i	i	i	i
Cc1cnc(C)c(-c2ccc3c(c2)CC(CNC(=O)Cc2c(C)[nH]c4ccccc24)O3)n1 (stereo not drawn)	nt	nt	nt	0.52µM	nt	0.92µM
CC(C)(C)C1CCc2nc(NC(=O)c3cccc(Cl)c3)sc2C1 (stereo not drawn)	nt	nt	nt	?	nt	23.1µM
Cc1ccnc(NC(=O)Nc2ccc3c(c2)N(C)C(=O)CS3)c1	?	i	i	?	?	?
Cc1c(CC(=O)NCCc2ccc(Cl)cc2)c(=O)oc2c(C)c3occ(C(C)(C)C)c3cc12	nt	nt	nt	?	nt	20.6µM
